Bioassay records deposited in PubChem by several laboratories.
Most compounds without a hit are left out; they make up all but 4.3% or so of the library.
esBAF inh: inhibitors of esBAF chromatin remodeling in mouse ES cells | reporter increase, % at 12.5 µM | 2% of 350,000 active | Bmi1-luciferase knock-in reporter, 24 h; 100% = twice the neutral-well signal | AID 602393; in the data active means activation above about 40%; inconclusive means no clear call, values can overlap the other calls;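 further: a rise in the Bmi1 reporter signal indicates esBAF inhibition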
HSF1 inhib: HSF1 inhibition. 0.77% of 300,000 active. activity change, negative = inhibition, % at 7.5 µM (by protocol). NIH3T3-HGL HSE-luciferase, MG132-induced, luminescence 8 h; active compounds read low. AID 2098;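 active means more than half of replicate wells show activity change below -50%, luminescence cut by over half; inconclusive means some wells, but at most half, below -50%; inactive means no replicate well below -50%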;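 further: luciferase reports HSF-1 transcriptional activity via heat shock element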
HSF-1 act: increases HSF-1 driven luciferase reporter signal. AID 504408. activation, % at 9 µM. NIH3T3-HGL HSF-1 luciferase reporter, MG132, 8 h; 100% = twice DMSO control signal. 1.7% of 300,000 active;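 active means mean replicate activation of at least 50% with a set share of replicates each reaching 50%; inconclusive means only one of those two conditions met; inactive means mean below 50% and too few replicates reaching it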
SMARCA2 act: activators of SMARCA2 function | MG213 cells, MMTV-luciferase reporter, dexamethasone, overnight | activation, % at 9.1 µM | 1% of 370,000 active | AID 652017; in the data active means activation above about 7.8%
MITF act: MITF TRPM1 promoter activation in melanoma cells; SK-MEL-5 TRPM1-promoter luciferase, 24 h; % of positive control, neutral wells = 0; activation, % at 12.5 µM; 0.75% of 300,000 active;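 active means mean activation of at least 80% with every replicate also reaching 80%; inconclusive means mean reaches 80% but some replicate falls short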
Wnt bcat act: Wnt/beta-catenin pathway activation. 1.2% of 300,000 active. Wnt/beta-catenin reporter cell assay, activator, plate reader. AID 743398. activation, % at 9.35 µM; in the data active means activation above about 30%, passing the limit was not always enough; inconclusive means no clear call, values can overlap the other calls
Each line names hits and unclear results; the compound was inactive in the other large screens.

N#C/C(=C/c1ccc(N2CCOCC2)o1)c1ccc(Br)cc1	HSF-1 act 94 (no result: esBAF inh, Wnt bcat act)
C[C@H](CO)N1C[C@H](C)[C@@H](CN(C)Cc2ccc(C(F)(F)F)cc2)Oc2ccc(NS(=O)(=O)c3cn(C)cn3)cc2CC1=O	none (no result: HSF1 inhib, HSF-1 act, SMARCA2 act, MITF act, Wnt bcat act)
COc1ccc(OCc2cc(C(=O)N(C)Cc3cc(C4CC4)n[nH]3)no2)c(Cl)c1	esBAF inh 68, MITF act 90
c1ccc(-c2nnc(SCCC3OCCCO3)o2)cc1	Wnt bcat act 47.9 (no result: esBAF inh)
Cc1ccccc1/C=C\c1nc2ccccc2c(=O)[nH]1	HSF-1 act 122 (no result: esBAF inh)
C=CCn1c(CCNC(=O)c2ccc(Cl)c(Cl)c2)nnc1SCCOc1ccc(OC)cc1	HSF-1 act 128 (no result: SMARCA2 act)
O=C(CN1C(=O)c2ccccc2S1(=O)=O)c1cccc(Br)c1	none (no result: esBAF inh)
CCOc1ccc2oc(C(=O)Nc3nccs3)c(C)c2c1	Wnt bcat act 69 (no result: HSF1 inhib, HSF-1 act)
Cc1ccc(C(=O)Cn2nnc3ccccc32)cc1	esBAF inh 63, HSF-1 act 67 (no result: Wnt bcat act)
COc1ccc([C@@]23Oc4cc(OC)cc(OC)c4[C@]2(O)[C@H](O)[C@H](C(=O)N(C)C)[C@H]3c2ccccc2)cc1	HSF1 inhib 88.1, HSF-1 act 88.1 (no result: esBAF inh)
COc1ccccc1C(=O)Nc1ccc(Br)cc1C	Wnt bcat act 37
N#CCC(=O)N/N=C\c1ccc(OC/C=C/c2ccccc2)cc1	MITF act 122.3
Cc1ncc([N+](=O)[O-])n1CC(=O)NCCc1ccccc1	HSF1 inhib -62.5 (no result: esBAF inh)
N#C/C(=C/c1ccc(N2CCOCC2)o1)C(=O)NC1CCCCC1	none (no result: esBAF inh)
NC(=O)c1oc2ccccc2c1NC(=O)c1ccc(F)cc1	none (no result: MITF act)
COC(=O)c1ccc(NC(=S)NC(=O)C2CCC2)cc1	none (no result: esBAF inh)
Cc1noc(C)c1NC(=O)Nc1cccc2c1O[C@@H](CN(C)C)[C@@H](C)CN([C@@H](C)CO)C2=O	none (no result: HSF1 inhib, HSF-1 act, SMARCA2 act, MITF act, Wnt bcat act)
Oc1ccc(/C=N/Nc2ccc(Cl)nn2)cc1O	none
c1cnc(SCCOc2cccc3ccccc23)nc1	HSF-1 act inconclusive, MITF act 106 (no result: esBAF inh, Wnt bcat act)
O=C(CN1C(=O)c2ccccc2S1(=O)=O)c1ccc2c(c1)OCCO2	HSF1 inhib -78.4 (no result: esBAF inh, MITF act)
O=C(C[C@@H]1C=C[C@@H](NC(=O)CC2CC2)[C@H](CO)O1)NCC(F)(F)F	none (no result: HSF1 inhib, HSF-1 act, SMARCA2 act, MITF act, Wnt bcat act)
CS(=O)(=O)N(CC(=O)NCC1CCCO1)c1cc(Cl)c(Cl)cc1Cl (stereo not given)	none
Cc1ccc(S(=O)(=O)NCCOc2nc(N3CCOCC3)nc(N3CCOCC3)n2)cc1	HSF-1 act 57.8
CCCN1[C@@H]2c3ccc(-c4ccncc4)c(=O)n3C[C@@H]2[C@@H](CO)[C@@H]1C(=O)N1CCOCC1	none (no result: HSF1 inhib, HSF-1 act, SMARCA2 act, MITF act, Wnt bcat act)
O=C(NCc1ccccc1)[C@H]1[C@H](CO)[C@H]2Cn3c(cccc3=O)[C@@H]1N2Cc1ccccn1	none (no result: HSF1 inhib, HSF-1 act, SMARCA2 act, MITF act, Wnt bcat act)
Cc1ccc(C(=O)Cn2cnc3ccccc3c2=O)cc1C	esBAF inh 57
O=C(Nc1ccc2oc(-c3ccncc3)nc2c1)c1ccc([N+](=O)[O-])o1	HSF-1 act 84
C[C@H]1CN([C@@H](C)CO)C(=O)Cc2cc(NC(=O)Nc3ccc(C(F)(F)F)cc3)ccc2O[C@H]1CN(C)S(=O)(=O)c1cn(C)cn1	none (no result: HSF1 inhib, HSF-1 act, SMARCA2 act, MITF act, Wnt bcat act)
COCC#Cc1ccc2c(c1)O[C@H](CN(C)CC1CC1)[C@H](C)CN([C@@H](C)CO)S2(=O)=O	none (no result: HSF1 inhib, HSF-1 act, SMARCA2 act, MITF act, Wnt bcat act)
Cc1cc(NC(=O)CSc2nc3c(c(=O)n2Cc2ccccc2)SC(C)C3)no1 (stereo not given)	esBAF inh 46.3
COC(=O)Cn1c(=O)c2c(nc3n2CC(C)CN3CCc2ccccc2)n(C)c1=O (stereo not given)	HSF-1 act 63 (no result: MITF act)
COCC#Cc1ccc2c(c1)O[C@@H](CN(C)Cc1ccc(F)cc1)[C@@H](C)CN([C@H](C)CO)S2(=O)=O	none (no result: HSF1 inhib, HSF-1 act, SMARCA2 act, MITF act, Wnt bcat act)
COc1ccc(C(=O)CCc2ccccc2)cc1	esBAF inh 48, MITF act 98
COc1cc(/C=C2\CCC/C(=C\c3ccc(O)c(OC)c3)C2=O)ccc1O	HSF-1 act 113.7
COc1cc(SC)ccc1C(=O)Nc1nccs1	HSF-1 act 57
Cc1ccc(-c2nc3cc(Cl)ccc3o2)cc1	none (no result: Wnt bcat act)
Cc1noc(C)c1NC(=O)N(C)C[C@@H]1Oc2c(NS(=O)(=O)c3cn(C)cn3)cccc2C(=O)N([C@@H](C)CO)C[C@H]1C	none (no result: HSF1 inhib, HSF-1 act, SMARCA2 act, MITF act, Wnt bcat act)
O=C(O)c1ccc(-c2nnc(-c3cccc(Br)c3)o2)cc1	esBAF inh 71
O=C(Nc1cnc2ccccc2c1)c1cccnc1	none
Cc1ccc(S(=O)(=O)Nc2ccc3c(c2)C(=O)N([C@@H](C)CO)C[C@H](C)[C@H](CN(C)C(=O)c2ccncc2)OCCCC[C@@H](C)O3)cc1	none (no result: HSF1 inhib, HSF-1 act, SMARCA2 act, MITF act, Wnt bcat act)
C[C@H](CO)N1C[C@H](C)[C@@H](CN(C)Cc2ccc(-c3ccccc3)cc2)Oc2ccc(N(C)C)cc2C1=O	none (no result: HSF1 inhib, HSF-1 act, SMARCA2 act, MITF act, Wnt bcat act)
c1csc(-c2nc3ccccc3s2)c1	esBAF inh 47
N#C/C(=C\c1ccc(OCc2ccccc2)cc1)C(N)=O	Wnt bcat act 41 (no result: esBAF inh)
Cc1cc(C)c(O)c(-c2cc(C(=O)Nc3cccnc3)[nH]n2)c1	none (no result: esBAF inh)
Cc1ccc(C(=O)OCC(=O)N2CCCc3ccccc32)cc1C	none (no result: HSF1 inhib, HSF-1 act)
CCN1C(=O)/C(=C2/C=Cc3ccccc3N2C)OC1=S	MITF act 101.0 (no result: Wnt bcat act)
CCN(CC)c1ccc(/C=C(\C#N)c2ccccn2)cc1	HSF1 inhib -58 (no result: SMARCA2 act, Wnt bcat act)
c1ccc(CSc2ccc(-c3cccnc3)nn2)cc1	esBAF inh 59.1, MITF act 89.2
CCOC(=O)C(=Cc1c[nH]c2ccc(S(=O)(=O)N(C)C)cc12)C(=O)OCC	HSF-1 act 146
O=C(Nc1ccc(Cl)cn1)c1ccccc1F	Wnt bcat act 39 (no result: esBAF inh)
Cc1nn(-c2ccc(N3CCCCC3)nn2)c(C)c1CCC(=O)Nc1cc(F)ccc1F	esBAF inh 63
O=C(CSc1nncs1)NC(=O)Nc1ccc2c(c1)OCCO2	Wnt bcat act 37
O=C1CCC(c2ccccc2)c2ccccc21 (stereo not given)	Wnt bcat act 51.8 (no result: MITF act)
COc1ccc(/C=C2\SC(=S)N(CC(=O)OCC(=O)Nc3cc(Cl)cc(Cl)c3)C2=O)cc1	Wnt bcat act 38 (no result: esBAF inh)
C(=N\Nc1nc2ccccc2s1)/c1cccs1	HSF-1 act inconclusive (no result: Wnt bcat act)
c1ccc2sc(-c3ccncc3)nc2c1	Wnt bcat act 42 (no result: esBAF inh, HSF1 inhib, HSF-1 act)
COc1ccc(NC(=O)N(C)C[C@@H]2Oc3ccc(NC(=O)Nc4cccc5ccccc45)cc3C(=O)N([C@@H](C)CO)C[C@H]2C)cc1	none (no result: HSF1 inhib, HSF-1 act, SMARCA2 act, MITF act, Wnt bcat act)
Cc1cccc(C(=O)c2c(N)sc3c2CCCC3)c1	Wnt bcat act 37 (no result: esBAF inh)
CN(C)CC(=O)N[C@H]1CC[C@@H](CC(=O)NCc2ccc(Cl)cc2)O[C@@H]1CO	none (no result: HSF1 inhib, HSF-1 act, SMARCA2 act, MITF act, Wnt bcat act)
CC(C)CC#Cc1cnc2c(c1)C(=O)N([C@H](C)CO)C[C@H](C)[C@H](CN(C)Cc1ccc3c(c1)OCO3)O2	none (no result: HSF1 inhib, HSF-1 act, SMARCA2 act, MITF act, Wnt bcat act)
C[C@@H]1CN([C@H](C)CO)S(=O)(=O)c2ccc(-c3ccncc3)cc2O[C@@H]1CN(C)C(=O)CC1CC1	none (no result: HSF1 inhib, HSF-1 act, SMARCA2 act, MITF act, Wnt bcat act)
